hcDAF12 agonist = H. contortus DAF-12 activation, primary screen; HEK293 hcDAF-12 lit1-tk-luc reporter, luminescence; 0% DMSO, 100% Δ7-dafachronic acid; activation, % at 6.8 µM; hit rate 1.4% among 370,000; AID 652067;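 active = activation above the mean of all tested compounds plus 3 SD, cut at about 5.5% in these data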;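 note: 100% = response to 3 µM Δ7-dafachronic acid high control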
DAX1 inh-1 = inhibitors of DAX1 repression of SF-1 activated StAR promoter | HEK293T StAR-luciferase reporter, SF-1/DAX-1 repression relief | inhibition, % at 6.8 µM | hit rate 1.1% among 370,000 | AID 652010;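 active = inhibition above the mean over all tested compounds plus 3 SD, cut at about 3.6% in these data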;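 note: 0% = DAX-1 cells with DMSO and 100% = cells lacking DAX-1 with DMSO; higher inhibition means more luminescence from relief of DAX-1 repression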
DAX1 inh-2 = NR0B1 (DAX1) inhibition. AID 504766. hit rate 0.99% among 340,000. HEK293 Gal4-DAX1 luciferase reporter, luminescence. inhibition, % at 6.75 µM;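 active = inhibition above the mean over all tested compounds plus 3 SD, cut at about 4.2% in these data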;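 note: 0% = DAX1-transfected cells with DMSO and 100% = empty-vector control cells with DMSO; inhibition shows as a rise in luminescence from relieved DAX1 repression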
Target sequence (P51843 207-470 limits assumed): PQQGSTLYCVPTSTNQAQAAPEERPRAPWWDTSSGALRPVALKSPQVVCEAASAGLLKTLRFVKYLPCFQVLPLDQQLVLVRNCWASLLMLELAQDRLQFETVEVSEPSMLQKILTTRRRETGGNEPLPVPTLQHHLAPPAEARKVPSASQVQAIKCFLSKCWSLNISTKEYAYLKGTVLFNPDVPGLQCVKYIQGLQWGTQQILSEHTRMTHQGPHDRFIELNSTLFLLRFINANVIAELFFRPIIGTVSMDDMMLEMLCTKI
ssDAF12 agonist = activators of S. stercoralis DAF-12 nuclear receptor; HEK293 ssDAF-12/GRIP1 lit1-tk-luc reporter, luminescence; % of 3 µM dafachronic acid response; activation, % at 6.8 µM; hit rate 1% among 370,000; AID 652126;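 active = activation above the mean over all tested compounds plus 3 SD, cut at about 0.9% in these data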;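 note: 0% = DMSO-only wells and 100% = 3 µM delta7-dafachronic acid wells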
hgDAF12 agonist = hgDAF-12 agonism, primary luciferase screen. activation, % at 6.8 µM. HEK293 GAL4-hgDAF12 UAS-luciferase reporter, agonist luminescence; normalized to butyrate control. hit rate 1.8% among 370,000;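 active = activation above a cutoff set at the mean of all screened compounds plus 3 SD, cut at about 10% in these data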;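 note: 0% = DMSO wells and 100% = sodium butyrate wells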
* marks the source's active call; other numbers are inactive results; / = no result given. The list is not random: actives were taken first. Their share in the collection is about 4.1%.

SMILES	hcDAF12 agonist	DAX1 inh-1	DAX1 inh-2	ssDAF12 agonist	hgDAF12 agonist
O=C(Nc1cc(C(F)(F)F)ccc1N1CCOCC1)c1cccs1	-1	0	4.6*	-1	1
CCOC(=O)C/C(C)=N\Nc1nc(-c2ccccc2)cs1	1	1	-1	1.7*	2
CCN1C(=O)/C(=C2\SC(N3CCOCC3)=NC2=O)c2ccccc21	-1	0	0	0	1
COC/C=C/C1=CC2=CC(=O)C(C)(OC(=O)c3cnc4ccccc4n3)C(=O)C2=CN1CCCCO (stereo unspecified)	0	0	4.2*	-1	-1
O=C(Nc1cccnc1)c1cc(-c2ccc(Cl)cc2Cl)on1	2	1	6.7*	0	5
COc1nc(-c2ccc(C)cc2)ccc1-c1noc(-c2ccco2)n1	0	-1	1	-1	2
CCN1C(=S)SC(=O)C1=C1C=C(C)OC(C)=C1	0	0	1	-1	2
COc1cccc(N2CCN(C(=O)CSc3nc4ncccc4[nH]3)CC2)c1	-2	-1	/	-2	2
COc1cccc(-c2nnc(-c3ccco3)o2)c1	6	4	0	-1	12*
Oc1cccc(C2c3[nH]c4ccccc4c3CCN2Cc2ccoc2)c1 (stereo unspecified)	4	1	1	1.4*	0
O=C(NCCc1ccccc1)c1noc2c1CCc1ccccc1-2	-1	0	1	-1	3
CCNC(=O)C1(C)CCN1CCC(=O)c1ccc(Br)cc1 (stereo unspecified)	1	-1	/	-2	4
CCOc1ccc2nc(C(C)O)[nH]c2c1 (stereo unspecified)	0	0	4	0	1
O=C(CN1CCN(c2nc(-c3ccccc3)cs2)CC1)Nc1ccc(Cl)cc1	-3	-1	/	-1	-4
CS(=O)(=O)c1ccccc1-c1nc(-c2ccc(C(F)(F)F)cc2)no1	-3	-1	-1	-2	1
COC(=O)c1cc2n(n1)CCN(Cc1ccccc1Cl)C2=O	0	0	1	-1	0
CC(=O)Nc1ccc(C(CCCc2ccccc2)C2=CCCCC2)cc1 (stereo unspecified)	-2	-1	/	-1	4
Cc1ccc(/C=N/Nc2nc3ccccc3[nH]2)s1	6.1*	3	0	1	10
COc1ccc(/C=C/C(=O)c2ccc(Cl)cc2)c(OC)c1	1	2	1	-1	16*
Cc1ccc(NC(=O)Nc2cc(C)on2)cc1	0	1	1	-1	5
COC(=O)c1ccc(COc2ccc(CNCc3ccc(Cl)cc3)cc2)cc1	1	0	1	-1	12*
COc1ccc(OC)c(NC(=O)COC(=O)c2n[nH]c3ccccc23)c1	0	0	-1	-1	0
COc1ccc(-c2csc(NC(=S)NC(=O)c3ccco3)n2)cc1	0	0	1	-1	0
COc1ccc2oc(-c3ccncc3)cc(=O)c2c1	0	3	2	-1	10
CCCCCC(=O)NC1CCCCN(Cc2ccc(Cl)cc2)C1=O (stereo unspecified)	-2	-1	/	-1	1
SMILES	hcDAF12 agonist	DAX1 inh-1	DAX1 inh-2	ssDAF12 agonist	hgDAF12 agonist
Cn1c(SCCc2ccccc2)nnc1-c1ccco1	5	2	/	0	13*
CNS(=O)(=O)c1cn(CC(=O)NCc2cccc(OC)c2)cc1S(=O)(=O)NC	5.8*	0	1	0	-1
CCC(c1nnc(SCc2nc3ccccc3s2)n1Cc1ccccc1)N(C)C (stereo unspecified)	5.7*	2	0	0	2
COc1ccc2c(=O)c3c(=O)n(CCc4ccccc4)c(C(C)C)nc3oc2c1	1	0	4.7*	-1	0
CC(=O)c1ccc(-n2c(-c3cc(-c4ccco4)[nH]n3)n[nH]c2=S)cc1	-1	0	5.6*	-1	-2
COCCCN1C(=O)C(CC(=O)NC2CCCCC2)CC(C(=O)N(C)C)=C1C (stereo unspecified)	0	0	2	-1	1
S=C(N=Nc1ccccc1)NNc1ccccc1	11*	3	3	0	12*
COc1cccc(N2C(C(C)=O)=NN(c3ccccc3)C2c2ccc(N3CCOCC3)cc2)c1 (stereo unspecified)	1	1	1	1	11*
CCC(=O)Nc1ccc2c(c1)Cc1cc([N+](=O)[O-])ccc1-2	0	1	1	-1	11*
O=c1n(Cc2ccccc2Cl)nc2n1-c1ccccc1SC2	-1	1	4.9*	-2	8
COC(=O)c1ccc(NC(=O)C2CC3CCC2C3)cc1 (stereo unspecified)	0	1	2	-1	7
O=C(N/N=C/c1ccc(OC2CSC2)cc1)c1ccccc1	2	4.2*	2	0	5
Nn1c(SCc2c(Cl)cccc2Cl)nnc1-c1n[nH]c2c1CCC2	-4	0	/	-1	0
CN1CCc2c(sc3c2c(=O)n(-c2ccccc2)c2n[nH]c(=S)n32)C1	-2	0	4.7*	-2	-1
COC(=O)[C@]12C[C@H](CC(=O)N3CCN(C(=O)C4CC4)CC3)C(=O)N(Cc3ccco3)C1=C[C@H](C(C)C)O[C@@H]2C1CC1	-3	0	/	-2	0
O=C(COC(=O)Cn1cnc2ccccc2c1=O)Nc1ccc(Cl)c(C(F)(F)F)c1	-1	0	1	1.5*	-3
C#CCN1CC(N(C)CCOC(=O)c2cccs2)CS1(=O)=O (stereo unspecified)	-2	0	/	-1	4
COc1ccccc1/C=C/C(=O)NCCC1=CCCCC1	2	3	1	0	12*
O=C(Cc1ccc(F)cc1)Nc1nccs1	0	0	0	-1	1
CC(C)CNC(=O)C(=O)NCCCN1CCOCC1	1	-1	0	-2	-3
CCN(CCn1cccn1)C(=O)CCc1nnc(CCCc2ccccc2)o1	2	1	1	1.0*	13*
O=C(Cc1csc(Nc2nc(=S)[nH]c3ccccc23)n1)NCc1ccccc1Cl	5.9*	-1	0	1.2*	7
Cc1ccc(S(=O)(=O)N2CCC(=O)c3ccccc32)cc1	0	-2	1	-1	-2
CCN(CC)S(=O)(=O)c1ccc(N2CCCCC2)c(NC(=O)/C(C#N)=C/c2ccc(OC)cc2)c1	6.3*	0	-1	-1	0
Cc1cccc2sc(N(CCCN(C)C)C(=O)COc3ccc(Cl)cc3)nc12	0	1	4.3*	-1	1
SMILES	hcDAF12 agonist	DAX1 inh-1	DAX1 inh-2	ssDAF12 agonist	hgDAF12 agonist
Cc1cccc(C2c3[nH]c4ccccc4c3CCN2C(=O)Cc2n[nH]c(C)n2)n1 (stereo unspecified)	3	1	1	1.5*	4
Cc1ccccc1C(=O)N(Cc1ccccn1)CC1CCCO1 (stereo unspecified)	-2	1	/	0	3
CC(C)(C)c1ccc(C(=O)Nc2ccc(F)cc2)s1	6.3*	2	3	0	10
Cc1ccc(C)c(N(C)C(=O)COc2cc(=O)n(C)c3ccccc23)c1	-2	1	4.8*	-1	-3
COC(=O)[C@]12C[C@H](CC(=O)N3CCCCC3)C(=O)N(Cc3cccc4ccccc34)C1=C[C@H](C(C)(C)C)O[C@@H]2C	1	-2	/	0	-2
Cc1ccc(CSc2nnc(-c3ccc(NS(=O)(=O)c4ccccc4)cc3)o2)cc1	-4	0	0	1.7*	-1
Cc1ccccc1Cn1nnc(C(=O)Nc2cccc(C)c2C)c1N	-2	-1	-1	-2	-4

Compound activity deposited in PubChem by The Scripps Research Institute Molecular Screening Center.
